# Measured values reported in PubChem BioAssay.
# Values joined by “and” are separate entries in the source; they are usually repeats but may differ in a detail not shown here. Equal values may be shown once. Active and inactive are the calls of the source. Unless noted, the rule behind the calls is not given here.
# Assays:
# [1] = compound effects on lung adenocarcinoma cell viability – A549, calcein-AM fluorescence, 48 h, basal, profiling panel (AID 1162); conditions: higher = more signal; note: test concentration not given here
# [2] = compound effects on differentiated 3T3-L1 adipocyte viability – cell-based, 3T3-L1 adipocytes, calcein-AM fluorescence, 48 h, basal, profiling panel (AID 1163); conditions: 3T3-L1 adipocytes viability, higher = more signal; note: test concentration not given here
# [3] = compound effects on hepatocellular carcinoma cell viability – HepG2, calcein-AM fluorescence, 48 h, basal, profiling panel (AID 1164); conditions: higher = more signal; note: test concentration not given here
# [4] = compound effects on multiple myeloma cell viability – MM1S, calcein-AM fluorescence, 48 h, basal, profiling panel (AID 1165); conditions: higher = more signal; note: test concentration not given here
# [5] = calcein-AM signal in unstimulated myeloma cells – cell-based, calcein-AM fluorescence, 48 h, PK04 Diversity Set, profiling panel (AID 1166); conditions: higher = more signal; RPMI8226 myeloma viability, calcein-AM fluorescence, 48 h unless noted;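 note: cells grown under basal conditions without added stimulus; test concentration not given here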
# [6] = JC-1 mitochondrial signal, unstimulated HepG2 cells – cell-based, JC-1 fluorescence, 24 h, 100 nL compound, profiling panel (AID 1167); conditions: HepG2 mitochondrial potential, higher = more signal; note: test concentration not given here
# [7] = JC-1 mitochondrial signal, unstimulated adipocytes – cell-based, JC-1 fluorescence, 3T3-L1 adipocytes, 24 h, 100 nL compound, profiling panel (AID 1168); conditions: JC-1 mitochondrial fluorescence; higher = more signal, called active from +8 up or from −8 down unless noted; note: test concentration not given here
# [8] = JC-1 mitochondrial signal, unstimulated myeloma cells – cell-based, JC-1 fluorescence, RPMI8226, 24 h, 100 nL compound, profiling panel (AID 1169); conditions: higher = more signal; RPMI8226 myeloma, JC-1 mitochondrial potential fluorescence, 24 h unless noted; note: test concentration not given here
# [9] = JC-1 mitochondrial signal, unstimulated MM1S myeloma – cell-based, JC-1 fluorescence, 24 h, 100 nL compound, profiling panel (AID 1170); conditions: MM1S mitochondrial potential, higher = more signal; note: test concentration not given here
# [10] = resazurin metabolic signal in A549 cells – cell-based, resazurin fluorescence, 24 h, PK04 Diversity Set, profiling panel (AID 1171); conditions: A549 viability; higher = more signal, called active from +8 up or from −8 down unless noted; note: test concentration not given here
# [11] = resazurin metabolic signal in HepG2 cells – cell-based, resazurin fluorescence, 24 h, PK04 Diversity Set, profiling panel (AID 1172); conditions: HepG2 viability, higher = more signal; note: test concentration not given here
# [12] = budding yeast growth changes without added modifier – OD600, strain BY4716, 24 h, basal condition, primary screen (AID 1173); conditions: S. cerevisiae BY4716 growth, OD600, 24 h; higher = more signal, called active from +8 up or from −8 down unless noted
# [13] = viability profiling in MM1S myeloma cells – cell-based, resazurin fluorescence, basal, 24 h, PK04 Diversity Set, profiling panel (AID 1174); conditions: higher = more signal, called active from +8 up or from −8 down unless noted; note: test concentration not given here
# [14] = molecular target: Dihydroorotate dehydrogenase (quinone), mitochondrial (Plasmodium falciparum (isolate 3D7)) (UniProt Q08210); experiment: inhibition of P. falciparum DHODH – biochemical, C-terminal His tag, absorbance 600 nm, primary screen (AID 1175); conditions: PfDHODH enzyme, DCIP absorbance 600 nm; higher = more signal, called active from +8 up or from −8 down unless noted;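 note: recombinant parasite enzyme with a five histidine tag at its C terminus; test concentration not given here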
# Chain of Dihydroorotate dehydrogenase (quinone), mitochondrial (Plasmodium falciparum (isolate 3D7)) (Q08210 whole entry, looked up): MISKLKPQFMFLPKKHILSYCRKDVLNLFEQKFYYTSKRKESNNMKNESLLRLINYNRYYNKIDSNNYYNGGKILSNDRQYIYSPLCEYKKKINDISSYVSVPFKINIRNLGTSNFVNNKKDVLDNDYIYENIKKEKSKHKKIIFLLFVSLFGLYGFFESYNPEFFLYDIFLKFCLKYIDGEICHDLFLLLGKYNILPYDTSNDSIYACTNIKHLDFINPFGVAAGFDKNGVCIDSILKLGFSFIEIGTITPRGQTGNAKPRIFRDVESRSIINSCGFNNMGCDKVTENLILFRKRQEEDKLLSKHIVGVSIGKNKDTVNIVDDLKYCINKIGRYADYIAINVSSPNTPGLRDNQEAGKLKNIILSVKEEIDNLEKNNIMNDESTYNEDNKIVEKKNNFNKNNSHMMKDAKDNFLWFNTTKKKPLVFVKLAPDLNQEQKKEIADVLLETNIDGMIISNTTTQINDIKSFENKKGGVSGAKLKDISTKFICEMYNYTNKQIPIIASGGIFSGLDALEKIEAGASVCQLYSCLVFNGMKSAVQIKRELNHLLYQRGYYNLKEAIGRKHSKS
# [15] = inhibition of PAO1 biofilm formation – strain PAO1, LB-PBS medium, absorbance 600 nm, primary screen (AID 1176); note: test concentration not given here; conditions: P. aeruginosa PAO1 growth/biofilm, A600, 12 h; higher = more signal
# [16] = growth modulation of vineyard yeast isolate – strain RM11-1a, OD600, basal, 24 h, primary screen (AID 1177);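 note: cultures grown under basal conditions with no added stressor; test concentration not given here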; conditions: S. cerevisiae RM11-1a growth, OD600, 24 h; higher = more signal, called active from +8 up or from −8 down unless noted
# [17] = growth of efflux-deficient E. coli DRC39 – strain DRC39, OD650, 24 h, E. coli filamentation inducers, primary screen (AID 1178);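 note: growth measured as culture turbidity by optical density at 650 nm; test concentration not given here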; conditions: E. coli DRC39 acrAB; higher = more signal, called active from +8 up or from −8 down unless noted
# [18] = growth of efflux-deficient E. coli DRC39 – strain DRC39, OD650, 48 h, E. coli filamentation inducers, primary screen (AID 1179);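 note: screen aims at cell division blockers that make cells filament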; conditions: E. coli DRC39 delta-acrAB growth, higher = more signal, called active from +8 up or from −8 down unless noted
# [19] = viability profiling in RPMI8226 myeloma cells – cell-based, resazurin fluorescence, basal, 24 h, PK04 Diversity Set, profiling panel (AID 1180); conditions: higher = more signal; RPMI8226 viability, resazurin fluorescence, 24 h unless noted;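 note: RPMI8826 multiple myeloma cell line at 5000 cells per well; test concentration not given here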
# [20] = molecular target: E3 ubiquitin-protein ligase XIAP (Homo sapiens) (UniProt P98170); experiment: small molecules binding XIAP protein – biophysical, small-molecule microarray, fluorescence 635 nm, primary screen (AID 1181); conditions: higher = more signal;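 note: score merges 667 nm emission and signal to noise over triplicate slides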
# Chain of E3 ubiquitin-protein ligase XIAP (Homo sapiens) (P98170 whole entry, looked up): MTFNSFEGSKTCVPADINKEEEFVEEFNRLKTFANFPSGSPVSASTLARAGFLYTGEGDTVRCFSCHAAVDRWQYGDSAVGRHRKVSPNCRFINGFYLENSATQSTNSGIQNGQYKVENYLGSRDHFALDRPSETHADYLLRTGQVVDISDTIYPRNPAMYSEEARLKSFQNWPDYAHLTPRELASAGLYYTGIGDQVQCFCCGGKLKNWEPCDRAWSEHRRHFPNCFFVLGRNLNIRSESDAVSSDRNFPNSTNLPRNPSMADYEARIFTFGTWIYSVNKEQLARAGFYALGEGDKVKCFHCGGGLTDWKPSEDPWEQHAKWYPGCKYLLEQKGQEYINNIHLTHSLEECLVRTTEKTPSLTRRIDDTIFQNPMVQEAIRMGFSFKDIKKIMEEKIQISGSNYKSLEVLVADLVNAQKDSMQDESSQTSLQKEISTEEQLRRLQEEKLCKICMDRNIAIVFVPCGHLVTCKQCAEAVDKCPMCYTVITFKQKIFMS
SMILES,z-score [1],z-score [2],z-score [3],z-score [4],z-score [5],z-score [6],z-score [7],z-score [8],z-score [9],z-score [10],z-score [11],z-score [12],z-score [13],composite z-score [14],z-score [15],z-score [16],z-score [17],z-score [18],z-score [19],composite z-score [20]
C=C(CC1(C(C)NP(=O)(c2ccccc2)c2ccccc2)CC1)c1ccccc1 (stereo not given),-2.12,0.844,-1.07,-3.18,-4.71,-2.36,-0.793 (inactive),-0.819,-0.133,2.93 (inactive),0.901,-16.1 (active),0.794 (inactive),-0.626 (inactive),1.38 (inactive),-16 (active),-0.628 (inactive),-0.645 (inactive),2,0.525
C[C@@H]1Cc2c(cnc3c2CN(C)CC3)CO1,0.298,0.288,-0.153,-1.39,0.089,0.389,0.284 (inactive),-0.258,0.677,0.707 (inactive),0.507,-0.583 (inactive),0.335 (inactive),-0.7 (inactive),0.0008 (inactive),-0.498 (inactive),-0.151 (inactive),0.0072 (inactive),0.992,0.276
CCOC(=O)[C@H]1CC=C2C(=O)Oc3ccccc3[C@@H]21,-0.961,-0.214,-1.13,-1.35,-0.132,-0.417,0.846 (inactive),0.979,-1.08,0.991 (inactive),0.867,-10.4 (active),-0.848 (inactive),0.188 (inactive),0.381 (inactive),-1.43 (inactive),-0.475 (inactive),-1.11 (inactive),-0.575,-0.0727
COC(=O)[C@H]1C(=O)c2ccccc2O[C@@](C(=O)OC)(c2ccccc2)[C@@H]1c1ccccc1,-0.513,-0.328,0.159,-1.16,-0.144,-0.598,-0.31 (inactive),-0.203,0.271,-0.002 (inactive),-0.515,-0.54 (inactive),-0.0272 (inactive),0.0983 (inactive),-0.233 (inactive),0.174 (inactive),0.27 (inactive),0.419 (inactive),0.223,0.182
CCCC=C(CCC)[C@@H](NP(=O)(c1ccccc1)c1ccccc1)c1ccccc1,-0.0868,-0.298,0.559,-0.687,-1.27,-1.95,0.21 (inactive),0.368,-1.5,1.82 (inactive),2.47,1.4 (inactive),1.16 (inactive),0.0585 (inactive),0.0944 (inactive),-0.903 (inactive),-0.486 (inactive),-0.236 (inactive),1.3,0.0205
CN1CCC(c2ccc(CO)cc2)=CC1C1CC1 (stereo not given),0.169,-0.228,0.061,-1.25,0.0447,-0.851,-0.625 (inactive),0.604,-0.409,-0.374 (inactive),-0.777,0.574 (inactive),-0.55 (inactive),-0.54 (inactive),-0.247 (inactive),-0.123 (inactive),0.501 (inactive),0.389 (inactive),-0.869,0.284
CC1N(P(=O)(c2ccccc2)c2ccccc2)CC(O)(c2ccccc2)CC12CC2 (stereo not given),-1.2 and -1.31,-0.216 and -0.899,-1.5 and -1.05,-0.187 and -0.545,-1.7 and -1.4,-0.722 and -1.02,-1.04 (inactive) and -1.11 (inactive),0.655 and -0.4,-0.307 and -0.694,0.146 (inactive) and 1.49 (inactive),-0.964 and 0.138,2.47 (inactive) and 0.135 (inactive),-1.13 (inactive) and -0.22 (inactive),0.296 (inactive) and -0.264 (inactive),0.495 (inactive) and 0.178 (inactive),1.23 (inactive) and -0.154 (inactive),-0.611 (inactive) and -0.406 (inactive),0.0506 (inactive) and -0.0402 (inactive),-1.54 and 0.553,-0.193 and -0.25
CCCc1cc2c(n1CCO)C(C)C1CN(C(=O)c3ccccc3)C(C)(C(=O)OC)C21 (stereo not given),-0.981,0.348,0.436,-1.38,-0.875,0.156,-0.962 (inactive),0.719,-0.379,-1.04 (inactive),-1.6,0.262 (inactive),-1.68 (inactive),-0.349 (inactive),-0.0703 (inactive),0.168 (inactive),-0.681 (inactive),-0.127 (inactive),-1.85,0.612
COC(=O)C1(C)C=C2C(=C(C)C(=O)C2C)CN1 (stereo not given),-1.32,-0.254,-1.21,0.224,-2.24,-1.57,-0.482 (inactive),0.262,-0.221,-1.62 (inactive),-1.13,2.09 (inactive),-2.31 (inactive),-0.809 (inactive),1.53 (inactive),1.17 (inactive),-0.608 (inactive),-1.64 (inactive),-1.24,0.226
CCCc1cc2c(n1Cc1ccc(C)cc1)C(C)C1CN(C(=O)c3ccccc3)C(C)(C(=O)OC)C21 (stereo not given),0.345,-0.441,1.11,-2.84,-4.73,2.34,-0.268 (inactive),0.00271,-1.59,-1.58 (inactive),-0.492,-0.283 (inactive),-1.04 (inactive),-1.07 (inactive),0.355 (inactive),-0.654 (inactive),0.103 (inactive),0.357 (inactive),-1.11,0.174
COc1cc2c(cc1O)C(C)N(C)CC2 (stereo not given),1.22,1.01,0.262,-0.853,0.456,0.0836,1.27 (inactive),-0.663,1.07,0.115 (inactive),-0.454,-0.709 (inactive),0.412 (inactive),-3.68 (inactive),-0.227 (inactive),-0.448 (inactive),0.516 (inactive),-0.385 (inactive),0.566,-0.184
CCCc1cc2c(n1Cc1ccco1)C(C)C1CN(C(=O)c3ccccc3)C(C)(C(=O)OC)C21 (stereo not given),-0.136,0.227,-0.369,-3.24,-2.66,2.35,-1.5 (inactive),0.228,-1.53,-1.36 (inactive),-1.24,-0.0767 (inactive),-1.85 (inactive),-0.455 (inactive),1.9 (inactive),0.264 (inactive),-1.25 (inactive),-0.951 (inactive),-1.3,0.471
COC(=O)[C@@]1(Cc2ccccc2)[C@H]2c3cc(C(=O)N(C)C)n(C)c3C[C@H]2CN1C(=O)c1ccccc1,-1.73,-0.537,-0.189,0.0394,-1.19,0.0427,-0.078 (inactive),-0.318,-0.437,0.0026 (inactive),-0.0935,0.658 (inactive),-0.923 (inactive),-0.105 (inactive),-0.222 (inactive),0.299 (inactive),0.0242 (inactive),0.0618 (inactive),-0.0721,0.071
COC(=O)[C@H]1[C@@H](O)[C@@]2(O)c3c(OC)cc(OC)cc3O[C@@]2(c2ccc(OC)cc2)[C@@H]1c1ccccc1,-2.35,-1.63,-2.23,-3.46,-3.35,-2.69,-0.0573 (inactive),-0.727,-1.19,-4.41 (inactive),-2.12,-0.795 (inactive),-3.65 (inactive),-0.447 (inactive),0.511 (inactive),0.452 (inactive),0.945 (inactive),0.669 (inactive),-4.1,-0.245
COC(=O)NCC=Cc1nc(CCC=CC(=O)O[C@H]2CC3CC(=O)O[C@@H](C=CCC(C)C)C[C@@H]4CC[C@H](C)[C@@H](C[C@@H](OC)C[C@H](C2)O3)O4)co1,-1.61,-0.804,-1.29,-2.61,-2.97,0.49,0.249 (inactive),-0.908,-2.54,-4.04 (inactive),-1.05,-1.03 (inactive),-2.04 (inactive),-0.646 (inactive),0.168 (inactive),-0.659 (inactive),0.523 (inactive),0.666 (inactive),-1.95,-0.102
COc1cc2c(cc1O)C=[N+](C)CC2,1.82,0.775,0.496,-0.0896,0.245,0.424,0.964 (inactive),-0.0385,-0.635,-1.52 (inactive),-0.365,0.248 (inactive),-0.765 (inactive),-1.7 (inactive),0.158 (inactive),-0.756 (inactive),0.313 (inactive),1.42 (inactive),-0.383,0.0613
